Structures are written as SMILES. Entries with a potency or affinity are not part of this list. Calls of active or inactive are those of the source.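 Rule for the calls: active = signal-lowering compounds whose fitted half-maximal concentration is at or below twice the top tested dose in every run; inconclusive = runs disagree, flat 30 to 70% inhibition, or poor curve fit; inactive = the rest.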

Chain of Protein S100-A4 (Homo sapiens) (P26447 whole entry, looked up): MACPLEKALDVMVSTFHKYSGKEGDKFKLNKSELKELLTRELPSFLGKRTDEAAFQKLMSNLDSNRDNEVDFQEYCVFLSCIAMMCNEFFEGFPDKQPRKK

The assay has as its target Protein S100-A4 (Homo sapiens) (UniProt P26447). Nature of the assay: S100A4-myosin IIA binding inhibitor potency, dose response, biochemical, fluorescence polarization, cherry-picked hits (AID 687001). Particulars: FP, S100A4/TAMRA-myosin IIA peptide binding; series mostly up to 11 µM. A general note: Polarisation of emitted light reports the rotation of a fluorescent probe.
Consider `Cc1noc(C)c1NC(=O)N(C)C[C@H]1OCCCC[C@H](C)Oc2ccc(NS(=O)(=O)c3ccc(F)cc3)cc2C(=O)N([C@H](C)CO)C[C@@H]1C`, for which the outcome was inactive.
As for `O=C(CSc1nc2cc(Cl)ccc2s1)c1ccco1`, the entry is “inactive”; as for `CN(CC(=O)NCC(=O)Nc1ccc(F)cc1)CC(=O)Nc1ccc(Cl)c(C(F)(F)F)c1`, “inactive”.
